Experimental data from article PMC12136788.
Positions count from the first letter of the chain named. In all, about 24,000 sequences were measured (“enrichment r”: median about 0.99, highest 2% from about 3.7 on). Only a selection was taken, and the highest values are over-represented in it overall.

T1: UNK ZnF1-3 (human, UniProt Q9C0B0 31-174)
T1 sequence: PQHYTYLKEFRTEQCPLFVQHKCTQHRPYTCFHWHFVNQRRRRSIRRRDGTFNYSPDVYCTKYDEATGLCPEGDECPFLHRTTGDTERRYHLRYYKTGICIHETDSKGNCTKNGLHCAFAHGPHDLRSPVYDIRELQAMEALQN

B1: chr16:94664806:94664807:+_ENSMUSG00000040785_ENSMUST00000117648|mus_mus|FALSE|FALSE (ssRNA)
RNA: GGGAGUUCUACAGUCCGACGAUCAUUAGGACUCUCAAAGUAUGCAGCGGCAUUUUCAUCUGCUCUGUUGCUGGCUACAAAAGAUGGCACCACUGGCAUGGAUCUUUGCAUUGGAUACUCAGAAGAAAUGUUGGCCAAAGGUGUCAACAGAGGAUUGAGCAUCA
B2: 15109990_15111016_889_CDS_ENSG00000179889_ENST00000396410|human|control|control (ssRNA)
RNA: GGGAGUUCUACAGUCCGACGAUCUGAGGAGACAUAACCCAGAGCCAAUGUUGCCAGAUUCACACCCUCCACAUGAAGCCAUAUGCCAUACUGCUCACAGAGUUCUUUCAAUCUCCCAAUCUUGUCUGUGUGUCCUACUGCUGCCAACAGAGGAUUGAGCAUCA
B3: 17503471_17513584_185_CDS_ENSG00000151552_ENST00000428702|human|control|control (ssRNA)
RNA: GGGAGUUCUACAGUCCGACGAUCCUUAAAGAGAGACUUGGAUUUGGCAUUGCCCCCGGCCCAUCCUCCAGCAACGCAAAGAAUUGCAUCCACCUUCUCUUCACCCAAGAGCUUUCCAACCUCAGCAGUCACCCAGUUGCGGGCCAACAGAGGAUUGAGCAUCA
B4: chr10:33190432:33190433:-_ENSG00000150093_ENST00000302278|hu_mus|hu_hu_hu_mus_True|1_98 (ssRNA)
RNA: GGGAGUUCUACAGUCCGACGAUCUACAUUUUCCAAACCUGCACAUGAAUAAAACCCUGGCCACAGAGCCCCAAAACUACCCUACUGUGACUAAGAUGCUGCUGCUGUGAGCUUGGUGUUGCAAAAUCCGCCUGAGUCAGUACUCAACAGAGGAUUGAGCAUCA
B5: chr10:33190432:33190433:-_ENSG00000150093_ENST00000302278|hu_mus|hu_hu_hu_mus_True|68_98 (ssRNA)
RNA: B4 RNA with C71U, A75G, C137A, A138G, U140A, A141U, C142U, U143C
B6: chr6:35837335:35837336:-_ENSG00000096063_ENST00000361690|hu_mus|FALSE|FALSE (ssRNA)
RNA: GGGAGUUCUACAGUCCGACGAUCGGGCUCCUGCUCAUCCCCAGAAGGUGUAUCUGCCCGAAUGCUCUCCUCCAGCUGGGUGAUGUCCUGUCGGGUGAGUGACUGCUCUGCAGAGGAUUGGCACACCAUGGUCUCAGAGGCCGUCAACAGAGGAUUGAGCAUCA
B7: chr2:126475859:126475860:-_ENSMUSG00000027361_ENSMUST00000110424|mus_mus|FALSE|FALSE (ssRNA)
RNA: GGGAGUUCUACAGUCCGACGAUCAGUUUCUGAAGAAUUGGACAAUGGGGCAGAAGCUUCAGCUAAGGCAGCUAACGUAGCUAAUACUGACGUAGAGGAGUUUCCAAACUGAACAGCAGAUACUCCUGUUUCAUCUGUGAGGUUCAACAGAGGAUUGAGCAUCA
B8: chr17:25041749:25041750:-_ENSMUSG00000024163_ENSMUST00000117509|mus_hu|FALSE|FALSE (ssRNA)
RNA: GGGAGUUCUACAGUCCGACGAUCCGAGGGAUAGGGGCGCUUGGCCGGAGGGGGGCUGGAGGAAGAGCUGAAGAGGCGGCUGAAGAACUGCCAGAUGGUCGACUUCUUCUUCUCCUGGACGGAUGGGUGCUCUCGGGACGCUCUCAACAGAGGAUUGAGCAUCA
B9: chr17:60770872:60770873:+_ENSG00000011028_ENST00000303375|hu_hu|hu_hu_hu_mus_True|1_8 (ssRNA)
RNA: GGGAGUUCUACAGUCCGACGAUCUCUUUAAAAAAAAAAAAAAAAAGACAAACAAUAAUAGCACAUUUCGAGAAUCAAGAACUACAAUAGAGGGUCCGCUUUGAGUUUUUGUUCACAUCGUCCUGCAACGCUGUCGCACCAGGACAACAGAGGAUUGAGCAUCA
B10: chr17:60770872:60770873:+_ENSG00000011028_ENST00000303375|hu_hu|hu_hu_hu_mus_True|88_88 (ssRNA)
RNA: GGGAGUUCUACAGUCCGACGAUCUCUUUAAAAAAAAAAAAAAAAAGUUUAAAAACAAUAGCACAUUUCGAGAAUCAAGAACUACAAUAGAGGGUCCGCUUUGAGUUUUUGUUCACAUCGUCCUGCACUGGGACACGGGGACUGCAACAGAGGAUUGAGCAUCA
B11: chr17:60770872:60770873:+_ENSG00000011028_ENST00000303375|hu_hu|hu_hu_hu_mus_True|18_48 (ssRNA)
RNA: GGGAGUUCUACAGUCCGACGAUCUCUUUAAAAAAAAAAAAAAAAAGACAAACAAUAAUAGCACAUUUCGAGAAUCAAGAACUACAAAGAAAGGGCCGCUUUGAGUUUUUGUUCACAACAUUGUCCCCUGGGACACGGGGACUGCAACAGAGGAUUGAGCAUCA
B12: chr17:60770872:60770873:+_ENSG00000011028_ENST00000303375|hu_hu|hu_hu_hu_mus_True|48_88 (ssRNA)
RNA: B10 RNA with U87A, A88G, G89A, G91A, U94G
B13: chr17:60770872:60770873:+_ENSG00000011028_ENST00000303375|hu_hu|hu_hu_hu_mus_True|18_88 (ssRNA)
RNA: B10 RNA with U117A, G119A, C121U, C122G, G124C, A126C
B14: chr17:60770872:60770873:+_ENSG00000011028_ENST00000303375|hu_hu|hu_hu_hu_mus_True|18_18 (ssRNA)
RNA: B11 RNA with A87U, G88A, A89G, A91G, G94U
B15: chr17:60770872:60770873:+_ENSG00000011028_ENST00000303375|hu_hu|hu_hu_hu_mus_True|48_58 (ssRNA)
RNA: B11 RNA with A77U, G78C, A86G, A117U, A119G, U121C, G122C, C124G, C126A
B16: chr17:60770872:60770873:+_ENSG00000011028_ENST00000303375|hu_hu|hu_hu_hu_mus_True|1_1 (ssRNA)
RNA: B9 RNA with A127C, C128U, C130G, U131G, G132A, U133C, C134A, G135C, C136G
B17: chr17:60770872:60770873:+_ENSG00000011028_ENST00000303375|hu_hu|hu_hu_hu_mus_True|18_58 (ssRNA)
RNA: B11 RNA with A77U, G78C, A86G, A87U, G88A, A89G, A91G, G94U
B18: chr17:60770872:60770873:+_ENSG00000011028_ENST00000303375|hu_mus|FALSE|FALSE (ssRNA)
RNA: B10 RNA with U47A, U48C, U49A, A52C, C55U
B19: chr17:60770872:60770873:+_ENSG00000011028_ENST00000303375|hu_hu|hu_hu_hu_mus_True|48_48 (ssRNA)
RNA: B11 RNA with A117U, A119G, U121C, G122C, C124G, C126A

Target: T1, UNK ZnF1-3
Experiment: nsRBNS (natural sequence RNA bind-n-seq); RBNS binding buffer (assumed for nsRBNS): 25 mM Tris pH 7.5, 150 mM KCl, 3 mM MgCl2, 0.01% Triton X-100, 500 ug/ml BSA, 20 U/ml SUPERase-In, 4 C; UNK is unkempt and MSI1 is Musashi-1; names of the RNAs are library labels; protein concentration not given here; high values mean tight binding

| Binder | binding signal |
| --- | --- |
| B1 | 1.22 enrichment R |
| B2 | 1.36 enrichment R |
| B3 | 1.33 enrichment R |
| B4 | 1.13 enrichment R |
| B5 | 0.909 enrichment R |
| B6 | 3.58 enrichment R |
| B7 | 1.31 enrichment R |
| B8 | 1.43 enrichment R |
| B9 | 3.63 enrichment R |
| B10 | 4.21 enrichment R |
| B11 | 3.63 enrichment R |
| B12 | 3.6 enrichment R |
| B13 | 3.34 enrichment R |
| B14 | 4.15 enrichment R |
| B15 | 3.59 enrichment R |
| B16 | 3.11 enrichment R |
| B17 | 3.65 enrichment R |
| B18 | 4.24 enrichment R |
| B19 | 3.87 enrichment R |
